Measured values taken from PubChem BioAssay AID1347383 (Zoeller Lab, School of Medicine, Boston University, 2020).
Activity calls are given as the source filed them.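 How the source made its calls: active means cell survival after UV exposure 2 SD above solvent-only control wells at 10 µM, confirmed on one or two repeats; inactive means the rest.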

Test: cell survival after pyrene fatty acid photosensitization – ZR-82 cells, Analyticon library, screen 2, phospholipid biosynthesis inhibitor project, primary screen (AID 1347383);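 further: survival reflects blocked phospholipid synthesis cutting uptake of the phototoxic fatty acid; compound and fatty acid exposure 3 h then viability read next day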
Conditions: ZR-82 CHO cells, pyrene-fatty acid UV killing, CellTiter Blue; at 10 µM; peroxisome-deficient CHO-K1 variant; with DGAT-1, DGAT-2 and ACAT inhibitors
In the case of `COc1ccc2ccc(=O)oc2c1`, the outcome is reported as “inactive”. In the case of `CC(C)=CCCC(C)(O)C1CC[C@]2(C)C1CC[C@@H]1[C@@]3(C)CCC(=O)C(C)(C)[C@@H]3CC[C@]12C` (stereo not given in full), the outcome is reported as “inactive”. For `CC(C)=CCn1cnc(=N)c2[nH]cnc21`, the outcome was “inactive”. In the case of `CC(=O)NC1C=CC(CCC(NC(C)=O)C(=O)O)C=C1` (stereo not given), the outcome is reported as “inactive”. For `O=c1ccc2ccc(O)cc2o1`, the outcome was “inactive”. For `CC1CC(O)/C=C/C(O)CCC(=O)Cc2c(Cl)c(O)cc(O)c2C(=O)O1` (stereo not given), the outcome was “inactive”. In the case of `O=c1c(-c2ccc(O)cc2O)coc2cc(O)cc(O)c12`, the outcome is reported as “inactive”. With `O=C(O)CCC1OC(=O)C(O)=C1c1ccccc1` (stereo not given) the outcome was “inactive”. In the case of `CCCCC[C@H](O)[C@H]1C(=O)OC[C@H]1CO`, the outcome is reported as “inactive”. With `OCCc1ccc(O)cc1` the outcome was “inactive”. In the case of `COC(=O)/C=C/c1ncn(C)c1CC=C(C)C`, the outcome is reported as “inactive”. In the case of `O=c1c(O)c(-c2ccc(O)cc2O)oc2cc(O)cc(O)c12`, the outcome is reported as “inactive”. In the case of `C=C1C(=O)O[C@@H]2C3=C(C)CCC[C@]3(C)CC[C@@]12O`, the outcome is reported as “inactive”. With `O=c1c(O)c(-c2cc(O)c(O)c(O)c2)oc2cc(O)cc(O)c12` the outcome was “inactive”. In the case of `CC1Cc2cc(O)c(O)cc2C(c2ccc(O)c(O)c2)C1C` (stereo not given), the outcome is reported as “inactive”. For `CC1(C)C=Cc2c(ccc3c2O[C@@H]2COc4cc5c(cc4[C@@]2(O)C3=O)OCO5)O1`, the outcome was “inactive”. With `O=C(c1cccc(O)c1)c1c(O)cc(O)cc1O` the outcome was “inactive”. In the case of `CC(O)C(O)c1ccc(OC(C)C(O)c2ccc(O)cc2)cc1` (stereo not given), the outcome is reported as “inactive”. With `CC(C)c1ccc2c(c1)CCC1C(C)(C(=O)O)CCCC21C` (stereo not given) the outcome was “inactive”. For `C=CC(C)(C)c1cc(/C=C/C(=O)c2ccc(OC)cc2)c(O)cc1O`, the outcome was “inactive”. In the case of `COc1cc(OC)c2c(c1Cl)O[C@]1(C2=O)C(O)=CC(=O)C[C@H]1C`, the outcome is reported as “inactive”. In the case of `C=C(C(=O)O)C1CC(OC(=O)CC(C)CC)C2(C)CCCC(=C)C2C1` (stereo not given), the outcome is reported as “inactive”. With `C=CC(C)(C)c1cc2cc(CC3OC3(C)C)c(OC)cc2oc1=O` (stereo not given) the outcome was “inactive”. In the case of `COc1c(O)cc([C@@H]2Oc3cc(O)cc(O)c3C[C@@H]2O)cc1O`, the outcome is reported as “inactive”. In the case of `CCCC(O)C1OCC2=C1C(O)C1OC1C2O` (stereo not given), the outcome is reported as “inactive”. For `O=C(O)c1cc(O)c2c(c1)C(=O)c1cccc(O)c1C2=O`, the outcome was “inactive”. With `CC#CC#C/C=C1\C=CC2(OC=CC2OC(=O)C=C(C)C)O1` (stereo not given) the outcome was “inactive”. In the case of `C/C(=C\C(=O)C(C)C1CCC2C3=C(CCC21C)C1(C)CCC(O)C(C)(C)C1(O)CC3)C(C)(C)O` (stereo not given), the outcome is reported as “inactive”. For `CC/C=C\C/C=C\C/C=C\CCCCCCCC(=O)OCC(O)COC1OC(CO)C(O)C(O)C1O` (stereo not given), the outcome was “inactive”. For `C=C1NC(=O)C2CCCN2C1=O` (stereo not given), the outcome was “inactive”. With `C=C(C)[C@@H]1Cc2cc3c(cc2O1)OC[C@@]1(O)c2ccc(O)cc2O[C@@H]31` the outcome was “inactive”. For `COc1c2cc(c(O)c1OC)CCCCC(O)CCc1ccc(O)c-2c1` (stereo not given), the outcome was “inactive”. For `O=C(O)CCc1c(O)ccoc1=O`, the outcome was “inactive”. In the case of `COc1c(OC)c(O)c2c3c(cc4ccccc42)NC(=O)c13`, the outcome is reported as “inactive”. In the case of `C=C1C(=O)O[C@@H]2/C=C(\C)CC/C=C(\C(=O)O)C[C@@H](OC(=O)/C(C)=C/C)C12` (stereo not given in full), the outcome is reported as “inactive”. For `CC1CCC2(C)C(CC(O)C(O)C23CO3)C1(C)CCC1=CC(O)OC1=O` (stereo not given), the outcome was “inactive”. In the case of `O=C(/C=C/c1ccc(O)cc1)c1c(O)cc(O)cc1O`, the outcome is reported as “inactive”. In the case of `C=C1C(=O)OC2C1C(O)CC1(C)C(O)CCC(C=O)C21` (stereo not given), the outcome is reported as “inactive”. In the case of `O=C(/C=C(O)/C=C/c1ccc(O)cc1)/C=C/c1ccc(O)cc1`, the outcome is reported as “inactive”. In the case of `C/C=C/CCC1Cc2cc(O)c(CCCC)c(O)c2C(=O)O1` (stereo not given), the outcome is reported as “inactive”.
